Screening results: PubChem, National Center for Advancing Translational Sciences (NCATS)
GALC G270D act = raises human GALC G270D mutant activity in cells; 45,000 compounds, 0.1% hits; Potency, µM (highest dose often 57.5 µM), most hits filed as activators; 145M-Twi-hGALC-G270D cells (Twitcher mouse brain line with human GALC G270D), HMU-beta-Gal fluorescence, 48 h; note: nearly all actives have a fitted effect of over 65% in size
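Fluorogenic HMU-b-Gal hydrolysis (0.1 mM final, pH 5.2 citrate-phosphate with 1 mg/mL sodium taurocholate; carbonate stop buffer) measures mutant GALC activity after compound treatment of live 145M-Twi Twitcher brain cells stably carrying human GALC-G270D, with wild-type GALC line alongside; activation sought.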
GPR32 ag = agonists of human resolvin D1 receptor DRV1 (GPR32) | O75388 | CHO-K1 GPR32 beta-arrestin PathHunter luminescence, 90 min; zero percent set by DMSO-only wells | activation, % at 76.9 µM | 48,000 compounds, 2.5% hits | AID 1346428;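 active = activation of at least 60% and not above a set upper limit, about 1 call in 100 departs from these limits; inconclusive = activation of 40% to 60%, or above that upper limit; inactive = activation under 40%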
Target sequence (O75388 whole entry, looked up): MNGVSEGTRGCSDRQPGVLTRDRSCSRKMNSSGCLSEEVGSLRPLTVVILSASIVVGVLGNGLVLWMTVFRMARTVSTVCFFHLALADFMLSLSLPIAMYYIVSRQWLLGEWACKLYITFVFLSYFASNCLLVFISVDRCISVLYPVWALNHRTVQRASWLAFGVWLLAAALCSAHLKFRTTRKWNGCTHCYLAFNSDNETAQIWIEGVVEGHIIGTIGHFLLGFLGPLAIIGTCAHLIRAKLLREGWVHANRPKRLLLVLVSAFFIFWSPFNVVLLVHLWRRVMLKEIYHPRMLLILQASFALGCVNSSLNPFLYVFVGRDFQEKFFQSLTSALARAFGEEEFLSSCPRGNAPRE
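Beta-arrestin recruitment read-out: luminescence from complemented beta-Gal in CHO-K1 GPR32 PathHunter cells, measured 1 h after detection reagent at ambient temperature following 90 min compound exposure at 37 °C; DMSO served as basal (EC0) control.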
B2AR arrestin ag = beta-arrestin recruitment by human beta2-adrenergic receptor ligands; HTLA Tango cells, beta-arrestin recruitment, luciferase luminescence, 18 h; P07550; Potency, µM (series often up to 46.1 µM), hits mostly activators; 44,000 tested, under 10 active
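Tango cell line, 1% FBS DMEM; cpd titration up to 46 microM; 18 hr, 37 degrees C, 5% CO2. Luciferin/ATP substrate mix added, 15 min RT, luminescence. %Activity, CRC fitting, curve-class categorization.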
FH mod = Identification of activators of human fumarate hydratase by quantitative high-throughput screening | Fumarate hydratase, mitochondrial (Homo sapiens), P07954 | FH coupled MDH/diaphorase resazurin fluorescence, 15 min | Potency, µM (series often up to 79.9 µM), hits mostly inhibitors | 54,000 compounds, 0.22% hits | AID 1347055, 2019; note: the screen sought activators but most active calls are inhibition curves; nearly all actives have a fitted effect of over 45% in size
Hits are given with their value; – = inactive; ? = inconclusive; · = no result given. In the library only some 2.8% were active in any assay of this set; here they are far more common. Unless noted, calls come from the whole dose curve; as a rule, active = well fitted curve in the direction sought with a large enough effect; inconclusive = small, poorly fitted or top-dose-only effect, or another doubt; inactive = no such curve, though single readings can be large; an effect the other way counts as inactive or inconclusive.

SMILES	GALC G270D act	GPR32 ag	B2AR arrestin ag	FH mod
O=S(=O)(NCCc1csc(-c2ccc(F)cc2)n1)c1ccc(Cl)cc1	–	64	–	?
Cc1ccc(CCCO)c(NCc2ccc3nc(NCCCN4CCOCC4)n(Cc4nc(C)ccc4O)c3c2)c1	·	·	·	–
C[C@@H]1O[C@@H](O[C@@H]2[C@@H](O)[C@H](O[C@H]3CC[C@@]4(C)C(CC[C@]5(C)C4CC=C4[C@@H]6CC(C)(C)CC[C@]6(C(=O)O[C@@H]6O[C@H](CO)[C@@H](O)[C@H](O)[C@H]6O)CC[C@]45C)C3(C)C)O[C@H](C(=O)O)[C@H]2O)[C@H](O)[C@H](O)[C@H]1O (stereo partly drawn)	·	·	·	–
N#Cc1ccccc1NC(=O)c1cc2c(=O)n3ccccc3nc2s1	?	–	–	–
CC(=O)Nc1ccc(NS(=O)(=O)c2ccc3[nH]c4c(c3c2)CCCCC4)cc1	–	80	–	?
Fc1ccc(N2CCCCC2)c(NC(=S)c2ccncc2)c1	·	·	·	–
Cc1ccc(S(=O)(=O)NCCc2csc(-c3ccc(Cl)cc3)n2)cc1	–	?	–	?
CCN1CCC(N(Cc2ccc3c(c2)OCO3)C(=O)Nc2cccc(C)c2C)CC1	–	–	–	?
Cc1ccc(C)c(S(=O)(=O)NCCc2csc(-c3ccc(Cl)cc3)n2)c1	–	74	–	?
Cc1ccc(C)c(N(C)C(=O)Cc2c(C(=O)O)[nH]c3ccc(Cl)cc23)c1	–	70	–	–
O=C(CCNS(=O)(=O)c1ccc2c(c1)CCN2C(=O)C1CC1)N1CCN(c2cccc(Cl)c2)CC1	–	61	–	–
O=C1C(SCCO)=C(SCCO)C(=O)c2ccccc21	·	–	·	7.9µM
CCC(C)C(=O)O[C@@H]1[C@@H](O)[C@@H](O[C@H]2O[C@H](CO)[C@@H](O)[C@H](O)[C@H]2O)O[C@H](CO)[C@H]1O (stereo partly drawn)	·	·	·	–
COc1ccc(NS(=O)(=O)c2ccc3[nH]c4c(c3c2)CCCCCC4)cc1	–	74	–	?
Cc1cccc(NC(=O)Cn2c(=O)n(CCc3ccccc3)c(=O)c3ccccc32)c1	–	75	–	–
O=C(CC1N=C2c3ccccc3N=C(SCc3ccc(Cl)cc3)N2C1=O)NCCc1ccccc1 (stereo not drawn)	–	74	–	?
CC(C)(C)OC(=O)N1CCC(c2c(C(=O)N3CCCCC3)cnn2-c2cccc(F)c2)CC1	10µM	–	–	–
COc1ccc(C(=O)NCCc2csc(-c3ccc(Cl)cc3)n2)cc1	–	87	–	?
CSc1ccc(CCNC(=O)Cn2ncc3c(=O)oc4ccccc4c32)cc1	–	67	–	–
NC(=O)c1cnc(N[C@@H]2CCCC[C@H]2N)nc1Nc1cccc(-n2nccn2)c1	·	·	·	–
COc1cc(/C=C/C(=O)O[C@@H]2O[C@H](CO)[C@@H](O)[C@H](O)[C@H]2O)ccc1O	·	·	·	–
CCCCNc1nc2c(c(=O)n(C)c(=O)n2C)n1CC(O)COc1ccccc1C (stereo not drawn)	–	67	–	–
COc1cc(C)c(C(=O)NC2C(C)OC(OC3CCC(C)C4C3C=C(C)C3/C(C)=C\CC/C(C)=C/C5(C)C=C(C(=O)O)C(C)CC56OC(=O)/C(=C(\O)C34C)C6=O)C(O)C2(C)O)c(O)c1 (stereo not drawn)	·	·	·	–
O=C(Nc1ccc(F)cc1F)c1cc2c(=O)n3ccccc3nc2s1	22µM	–	–	–
CCN1CCC(N(Cc2ccc3c(c2)OCO3)C(=O)Nc2ccc(Br)c(C)c2)CC1	–	80	–	–
SMILES	GALC G270D act	GPR32 ag	B2AR arrestin ag	FH mod
O=C(Nc1ccc(F)cc1)C1CCCN(c2ncnc3c2nc2n3CCCCC2)C1 (stereo not drawn)	–	–	–	–
CC(C)=CCc1ccc(Oc2c(O)cc(C)cc2CO)c(C(=O)O)c1O	·	·	·	–
C[C@@H](Oc1cc(-n2cnc3ccc(OC4CCN(C)CC4)cc32)sc1C(N)=O)c1ccccc1Cl	·	·	·	–
C/C(=N\N=C(N)N)c1cc(NC(=O)CCCCCCCCC(=O)Nc2cc(/C(C)=N/N=C(N)N)cc(/C(C)=N/N=C(N)N)c2)cc(/C(C)=N/N=C(N)N)c1	·	·	·	–
O=C1c2ccccc2CCc2ccccc21	–	–	·	–
O=C(C1CC1)N1CCc2cc(Br)cc(S(=O)(=O)Nc3ccc(F)c(F)c3)c21	–	–	–	28µM
Cc1cc(C)cc(NC(=O)Cn2c(=O)oc3cc(S(=O)(=O)N4CCCC4)ccc32)c1	–	–	–	–
